# Only some compounds are listed: those with a hit (about 1.6% of all), similar ones and a draw of the others.
# KCNQ2 block: inhibitors of rat KCNQ2 potassium channel; actives 1.1% (n = 310,000); B-score at 10 µM; O88943; CHO-K1 KCNQ2, FluxOR thallium flux, 20 min; stronger effect = lower value;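 active = fluorescence ratio B-score at most minus 3 library SDs, with starting brightness B-score within 2 library SDs, cut at about -5.5 in these data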
# KCNQ2 pot: KCNQ2 (rat) channel potentiation; actives 0.54% (n = 310,000); O88943; CHO-K1 KCNQ2, FluxOR thallium flux fluorescence; stronger effect = higher value; B-score at 10 µM; AID 2239;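 active = fluorescence ratio B-score at least 3 SD of library B-scores, with initial fluorescence B-score within 3 of them, cut at about 5.3 in these data; same plate scores as AID 2156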;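 note: B-score of peak minus minimum over baseline fluorescence ratio after K+ and Tl+ stimulus; positive B-score means potentiation of KCNQ2 with more thallium influx and brighter signal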
# Kir21 confirm: confirmation of mouse Kir2.1 potassium channel inhibitors; actives 41% (n = 2,300); Kir2.1-expressing cells, FluxOR thallium flux fluorescence; stronger effect = lower value; AID 2032; Tl flux remaining, % of negative control (stronger effect = lower value), % at 10 µM; shares compounds with KCNQ2 pot;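 active = Primary-screen hit whose thallium flux fell at least 3 control SD below untreated wells in both duplicates, with normal baseline fluorescence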;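 note: 0% = blank wells without stimulus and 100% = stimulated no-compound controls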
# HEK293 Tl flux: parental HEK293 activity in Kir2.1 inhibitor counter-screen; AID 2105; FluxOR signal as % of negative control (100 = no effect), % at 10 µM; parental HEK293 cells, FluxOR thallium flux fluorescence; 0% = unstimulated blank wells; actives 19% (n = 2,300); shares compounds with KCNQ2 pot;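 active = dye signal at least 3 control SD above or below untreated wells in both duplicates, raw fluorescence within 3, either direction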;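 note: percent is based on the flux ratio of peak minus minimum fluorescence over baseline F0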
# CHO-K1 Tl ctr: alters thallium flux in parental CHO-K1 cells, KCNQ2 counter-screen. shares compounds with KCNQ2 pot. AID 2282. activity increase over 3SD of controls, % at 10 µM. FluxOR thallium flux fluorescence; zero = vehicle mean+3SD, 100% = vehicle-minus-blank window. actives 43% (n = 1,200);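 active = signal rise of at least 3 SD above the untreated control mean, in both duplicate wells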;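 note: counter screen of KCNQ2 potentiator hits so any rise reflects channel-independent effects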
# KCNQ1 sel pot: selectivity of KCNQ2 potentiators: effect on human KCNQ1. activation over 3SD threshold, % at 10 µM. shares compounds with KCNQ2 pot. CHO KCNQ1 stable, FluxOR thallium flux fluorescence; beyond 3SD, as % of vehicle-control signal. AID 2283. actives 28% (n = 1,200);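 active = fluorescence ratio rise of at least 3 SD of vehicle wells above their mean, in both replicate wells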;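 note: 0% = vehicle mean plus 3 SD and 100% = vehicle minus unstimulated blank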
# KCNQ2 pot conf: rat KCNQ2 channel potentiator confirmation; AID 2287; shares compounds with KCNQ2 pot; potentiation, less the hit threshold, % at 10 µM; CHO-KCNQ2 cells, FluxOR thallium flux fluorescence; actives 68% (n = 1,200);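 active = fluorescence ratio rising 3 SD or more over the vehicle control mean in both replicates, plus primary screen hit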;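 note: peak minus minimum thallium fluorescence divided by baseline after K/Tl stimulus; 0% = vehicle mean plus 3 SD and 100% = vehicle minus unstimulated blank difference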
# Kir21 spec: tests whether KCNQ2 potentiators also affect mouse Kir2.1. shares compounds with KCNQ2 pot. HEK293 Kir2.1, FluxOR thallium flux fluorescence. activity over 3SD threshold, % at 10 µM. actives 2% (n = 1,200);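 active = fluorescence ratio rise of at least 3 SD above the vehicle-control mean, seen in both replicates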;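 note: 0% = vehicle mean plus 3 SD and 100% = vehicle minus no-stimulus blank window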
# KCNQ2 W236L pot: rat KCNQ2 W236L mutant potentiation by KCNQ2 potentiators. current increase over 3SD of negative controls (%), stronger effect = higher value, % at 25 µM. CHO KCNQ2-W236L, automated patch clamp current. AID 2558. shares compounds with KCNQ2 pot. actives 10% (n = 940);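 active = current increase at least 3 SD of the untreated controls above them in both duplicate recordings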
# Target sequence (O88943 whole entry W236L, looked up): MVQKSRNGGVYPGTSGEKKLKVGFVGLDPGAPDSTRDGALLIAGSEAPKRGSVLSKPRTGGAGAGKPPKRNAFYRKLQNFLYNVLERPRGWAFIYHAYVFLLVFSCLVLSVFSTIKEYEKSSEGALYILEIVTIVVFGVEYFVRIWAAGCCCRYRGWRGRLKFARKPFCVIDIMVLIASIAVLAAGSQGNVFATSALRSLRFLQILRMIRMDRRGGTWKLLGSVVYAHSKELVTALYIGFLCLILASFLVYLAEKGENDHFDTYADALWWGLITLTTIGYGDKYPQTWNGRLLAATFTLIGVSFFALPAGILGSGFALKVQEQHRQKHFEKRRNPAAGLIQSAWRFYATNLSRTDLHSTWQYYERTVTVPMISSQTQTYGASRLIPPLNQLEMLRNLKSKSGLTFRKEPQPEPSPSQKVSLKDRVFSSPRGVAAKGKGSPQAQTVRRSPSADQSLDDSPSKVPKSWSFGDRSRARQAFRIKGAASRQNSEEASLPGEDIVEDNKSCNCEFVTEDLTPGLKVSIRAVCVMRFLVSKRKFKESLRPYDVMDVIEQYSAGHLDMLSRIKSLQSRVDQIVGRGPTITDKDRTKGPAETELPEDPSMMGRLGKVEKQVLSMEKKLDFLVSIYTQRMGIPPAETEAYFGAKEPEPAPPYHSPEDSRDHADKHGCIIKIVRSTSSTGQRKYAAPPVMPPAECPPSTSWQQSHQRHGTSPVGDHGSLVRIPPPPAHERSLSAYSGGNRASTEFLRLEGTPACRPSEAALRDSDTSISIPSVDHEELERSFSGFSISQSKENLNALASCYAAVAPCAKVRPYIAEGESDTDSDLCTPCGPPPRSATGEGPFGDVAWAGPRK
# Starred values were filed as active, the others as inactive; i = inactive; . = no result given.
SMILES,KCNQ2 block,KCNQ2 pot,Kir21 confirm,HEK293 Tl flux,others
CCc1ccc(C(C)NC(=O)C2(C)CC2(Br)Br)cc1 (stereo not given),i,0.22,.,.,
CC1CN(C(=O)c2ccc(OC3CCN(Cc4ccccn4)CC3)cc2)CCN1C (stereo not given),i,0.6,.,.,
Cc1ccc(SCc2c(C#N)c3ccccc3n2C)cc1,i,.,i,i,
Cc1ccc(OCCC(=O)OCC(=O)Nc2cc(S(=O)(=O)N(C)C)ccc2C)cc1,i,.,.,.,
Cc1ccc(C(C)NC(=S)NC2CCCCC2)c(C)c1 (stereo not given),i,7.3*,.,.,CHO-K1 Tl ctr=70*;KCNQ1 sel pot=-6;KCNQ2 pot conf=-2;Kir21 spec=-55;KCNQ2 W236L pot=8.5%*
C/C(=N/Nc1ccccc1[N+](=O)[O-])c1ccc(C)c([N+](=O)[O-])c1,i,0.55,.,.,
COc1cc(C)ccc1OCCOCCN(C)Cc1ccccc1,i,0.85,.,.,
O=C(Nc1cccnc1)c1ccc(-c2cc(Cl)ccc2Cl)o1,i,0.02,.,.,
Cn1c(NCc2ccc(Cl)cc2)nc2ccccc21,i,.,25%*,i,
CCOC(=O)c1sc2ncnc(NCc3ccco3)c2c1C,i,14*,i,238%*,CHO-K1 Tl ctr=23*;KCNQ1 sel pot=-29;KCNQ2 pot conf=47*;Kir21 spec=-31;KCNQ2 W236L pot=i
CCOc1ccc(N=C2NC(=O)S/C2=C\c2ccc(N(C)C)cc2)cc1,i,0.46,.,.,
COc1cc(C(=O)OCC(=O)NC2CCCC2)cc(NC(=O)c2ccco2)c1OC,i,11*,i,i,CHO-K1 Tl ctr=-9;KCNQ1 sel pot=-9;KCNQ2 pot conf=-15;Kir21 spec=-18
O=C(CN1C(=O)NC2(CCCC2)C1=O)Nc1cc(Cl)ccc1N1CCCCC1,i,.,.,.,
O=C1C=CC(=O)N1CCNc1ncc(C(F)(F)F)cc1Cl,i,.,74%*,i,
CC(C)OC(=O)c1c(NS(=O)(=O)c2ccccc2)sc2c1CCCC2,i,2.2,i,i,
CCCCOCCCNc1ncnc2c1[nH]c1ccccc12,i,.,44%*,i,
CC1=NN(C(=O)c2c(Br)cnn2C)C(O)(C(F)(F)F)C1 (stereo not given),i,14*,i,i,CHO-K1 Tl ctr=-17;KCNQ1 sel pot=-6;KCNQ2 pot conf=-13;Kir21 spec=-32
Cc1ccc(S(=O)(=O)CCC(=O)c2cccc([N+](=O)[O-])c2)cc1,-13*,-13,51%*,58%*,
CCc1ccc(C(C)NC(=O)c2cccs2)cc1 (stereo not given),i,5.3*,i,i,CHO-K1 Tl ctr=-18;KCNQ1 sel pot=46*;KCNQ2 pot conf=-2;Kir21 spec=-33;KCNQ2 W236L pot=i
O=C(O)c1cccc(NS(=O)(=O)c2ccc(Cl)c(C(=O)Nc3cccc([N+](=O)[O-])c3)c2)c1,i,1.8,.,.,
COc1cc(OC)cc(C(=O)Nc2ccc(S(=O)(=O)N3CCOCC3)cc2)c1,i,1.4,.,.,
CCOc1cc(Br)c(CC(=O)NC2CCCCCC2)cc1OCC,i,14*,i,i,CHO-K1 Tl ctr=1.1*;KCNQ1 sel pot=14*;KCNQ2 pot conf=15*;Kir21 spec=-34;KCNQ2 W236L pot=i
N#CC(c1ccc(Cl)cc1)c1ccc2c(C(F)(F)F)cc(C(F)(F)F)nc2n1 (stereo not given),i,18*,i,i,CHO-K1 Tl ctr=-22;KCNQ1 sel pot=47*;KCNQ2 pot conf=21*;Kir21 spec=-36;KCNQ2 W236L pot=i
COc1ccc(C(=O)NCCCc2nc3ccccc3n2Cc2ccccc2C)cc1OC,i,.,.,.,
CN(C)S(=O)(=O)c1ccc(N2CCCC2)c(C(=O)Nc2ccc(C(N)=O)cc2)c1,i,.,.,.,
SMILES,KCNQ2 block,KCNQ2 pot,Kir21 confirm,HEK293 Tl flux,others
O=c1c2ccccc2nc(SCc2nnc(-c3ccccc3Br)o2)n1-c1ccccc1,i,.,.,.,
CC(C)COCc1ccc(O)c2ncccc12,i,7.7*,i,i,CHO-K1 Tl ctr=-27;KCNQ1 sel pot=11*;KCNQ2 pot conf=51*;Kir21 spec=-37;KCNQ2 W236L pot=i
COc1cc2c(cc1OC)CN(c1ccc3ccccc3n1)CC2,i,.,56%*,132%*,
NC(=O)c1ccc(Oc2ccc(C(N)=O)cc2)cc1,i,0.79,.,.,
O=C(O)Cc1cc(I)c(Oc2ccc(O)c(I)c2)c(I)c1,i,9.9*,i,i,CHO-K1 Tl ctr=1.9*;KCNQ1 sel pot=19*;KCNQ2 pot conf=112*;Kir21 spec=-39;KCNQ2 W236L pot=i
Cn1ccsc1=NC(=O)c1cccc(C#N)c1,i,1.4,.,.,
CS(=O)(=O)N(CC(=O)N1CCc2ccccc2C1)c1ccccc1F,i,0.38,.,.,
COC(=O)c1ccc(NC(CC(C)C)C(=O)OC)c([N+](=O)[O-])c1 (stereo not given),i,.,.,.,
O=S(=O)(NCc1csc(-c2cccs2)n1)c1cccc(C(F)(F)F)c1,i,0.03,42%*,i,
CCOCCCN(Cc1ccco1)S(=O)(=O)c1csc(C(N)=O)c1,i,.,.,.,
CC(C)(C)c1ccc(OCC(=O)Nc2ccncc2)c(Br)c1,i,5.6*,i,i,CHO-K1 Tl ctr=-20;KCNQ1 sel pot=-11;KCNQ2 pot conf=-2;Kir21 spec=-28;KCNQ2 W236L pot=i
CN(C(=O)Cc1c(C(=O)O)n(C)c2ccccc12)c1cccc(C(F)(F)F)c1,i,0.2,.,.,
CN(CCc1ccccc1)C1CCCN(S(=O)(=O)CC(F)(F)F)C1 (stereo not given),i,0.33,.,.,
COc1ccccc1NC1=C(NC(C)=O)C(=O)c2ccccc2C1=O,i,8*,i,i,CHO-K1 Tl ctr=-27;KCNQ1 sel pot=-27;KCNQ2 pot conf=4.8*;Kir21 spec=-32;KCNQ2 W236L pot=i
C=CC[N+]1(CC(=O)NCc2ccc(NC(C)=O)cc2)CCOCC1,i,.,.,.,
O=C(O)CCC(=O)N1CCC(n2nnc3cc(C(F)(F)F)ccc32)CC1,i,1.2,.,.,
Cc1cccc(S(=O)(=O)N2CCCc3ccccc32)c1,i,.,i,i,
COc1ccc(OC)c(NC(=O)C(=O)NNC(=O)C23CC4CC(CC(C4)C2)C3)c1,i,8.7*,i,272%*,CHO-K1 Tl ctr=-11;KCNQ1 sel pot=-17;KCNQ2 pot conf=7.5*;Kir21 spec=-24;KCNQ2 W236L pot=i
O=C(NC(=S)NCc1ccccc1)c1ccccc1F,i,0.78,.,.,
O=C(NC(C(=O)N/N=C/c1cc([N+](=O)[O-])ccc1O)c1n[nH]c(=O)c2ccccc12)c1ccccc1 (stereo not given),i,.,.,.,
CC(C)(C)CN1CCN(Cc2c[nH]c3ccccc23)CC1CCO (stereo not given),i,1.2,.,.,
O=C1NC(N2CCOCC2)=N/C1=C/c1ccc2c(c1)OCO2,i,0.04,.,.,
Cc1cc(NC(=O)CSc2nc(CC(C)(C)C)nc3c2c(=O)n(C)c(=O)n3C)no1,i,.,i,i,
CN1CCN(CCCN2c3ccccc3Sc3ccc(Cl)cc32)CC1,-9.1*,-9.1,14%*,i,
Cc1ccc(-c2csc(N=C(N)N)n2)c(C)c1,i,.,40%*,i,
C[C@@H](CN1C2=NC[C@H](Cc3ccccc3)N2C[C@H]1Cc1ccc(O)cc1)NC(=O)CCC1CCCCC1,i,.,.,.,
CS(=O)(=O)N1CCc2cc(C(=O)Nc3ccc(COCC(F)(F)F)cc3)ccc21,i,.,.,.,
Cc1ccc(S(=O)(=O)N2CCCOC2CNC(=O)C(=O)NCc2ccc3c(c2)OCO3)cc1 (stereo not given),i,1.1,.,.,
O=[N+]([O-])c1cc(Cl)c(O)c2ncccc12,i,5.7*,i,i,CHO-K1 Tl ctr=-18;KCNQ1 sel pot=66*;KCNQ2 pot conf=-12;Kir21 spec=-21;KCNQ2 W236L pot=i
CN(CC(=O)Nc1c(Cl)cccc1Cl)C(=O)c1cc2ccccc2cc1O,i,.,.,.,
